Out of some 48,000 compounds screened, about 13,000 (27%) showed an effect of 50% or more. The list shows a part of the results.

This experiment relates to Wolbachia pipientis. The experiment can be described thus: Anti-Wolbachia Cell-Based Screen. The settings on record: 5 µM. It counts as functional. Set-up: scale not given: in the data most compounds retested in dose-response had high values.
Consider `CC(C)N1CCc2c(c(COc3cncnc3)nn2CC2CC2)C1.O=C(O)C(F)(F)F`, for which the “Percent Effect” value is on record as -1.489%.
Then `O=C(c1ccoc1)N1CCCCC1c1nc[nH]n1` (stereo not drawn), with 11.28%.
Then `Cn1c(SCc2noc(-c3ccsc3)n2)nnc1C1CCS(=O)(=O)C1` (stereo not drawn), with -1.02%.
With `CC(C1CC1)N(C(=O)NCCCn1nc2ccccn2c1=O)C1CC1` (stereo not drawn), the “Percent Effect” value was -19.29%.
As to `Cc1nc(CN(C)C2CCN(CCCOc3ccccc3C)C2)no1` (stereo not drawn), the “Percent Effect” value is 109.1%.
`CCNC(=O)CS(=O)(=O)NC1CCC(C)CC1` (stereo not drawn): the “Percent Effect” value turned out to be 91.13%.
With `Cn1cc(N2CCCC(Nc3ccc4c(c3)CCCO4)C2=O)cn1` (stereo not drawn), the “Percent Effect” value was 3.281%.
The figure for `Cc1cc2ccccc2n1CCC(=O)N1CCCCC1CCO` (stereo not drawn) is -1.29%.
The figure for `COCC1CC2(CCN(C(=O)c3occc3C)CC2)CN1C(C)C.O=C(O)C(F)(F)F` (stereo not drawn) is 98.04%.
In the case of `COCC(=O)N1CCC(c2nc3ccc(-c4ccccc4)cn3n2)CC1`, the “Percent Effect” value is 4.971%.
Regarding `Cc1noc(C)c1CC(=O)NCC(C(C)C)N1CCOCC1` (stereo not drawn), the “Percent Effect” value is listed as -3.487%.
As for `Cc1ccc(-n2nc(C)c3c2NC(=O)CC3c2cnc(N)s2)cc1` (stereo not drawn), the “Percent Effect” value is reported as 19.39%.
`Cn1cc(C(=O)N2CCC(c3ncc[nH]3)CC2)cn1`: the “Percent Effect” value was found to be 106%.
In the case of `Cc1nc(CCN(C)C(=O)CCNC(=O)c2ccccc2F)no1`, the “Percent Effect” value is -9.414%.
Then `O=C(O)C(F)(F)F.O=C([C@H]1C[C@@H]2CCN(c3cccc(F)c3)C[C@H]2O1)N1CCCCO1`, with 96.52%.
Regarding `COCC1CN(C(=O)Cc2ccsc2)Cc2c1cnn2C` (stereo not drawn), the “Percent Effect” value was -19.19%.
The figure for `CC(=O)N[C@@H]1C[C@H](Cc2ccccc2)O[C@H](c2ccc(C(=O)O)cc2)C1` is -2.466%; for `CN1CC(=O)N(c2cnn(C)c2)CC12CCN(Cc1nccn1C)C2.O=C(O)C(F)(F)F.O=C(O)C(F)(F)F` (stereo not drawn) it is -9.756%.
With `CCCNC(=O)CCNC1CSCCc2ccccc21` (stereo not drawn), the “Percent Effect” value is given as -10.65%.
The figure for `Cc1cnn(CC2CCCCN2C(=O)c2cccc(C(N)=O)c2)c1` (stereo not drawn) is 110.6%; for `Cc1noc([C@H]2C[C@H]3OCC[C@H]3N(C3CCC3)C2)n1.O=C(O)C(F)(F)F` it is 110.4%; for `CCCN1CCN(Cc2cc(Cl)cc(Cl)c2)[C@H]2CS(=O)(=O)C[C@H]21` it is 3.846%.
The figure for `CCS(=O)(=O)N1CCOC(CCCc2ccccc2)C1` (stereo not drawn) is -15.33%; for `CCc1noc(C)c1C(=O)NCCCC(CC)(CC)C1OCCO1` it is -8.501%; for `COc1ncccc1NC(=O)N(C1CC1)C(C)C(C)C` (stereo not drawn) it is 116%.
On to `CCc1cnc(C)nc1NCCN1CCCCCC1`, for which the “Percent Effect” value is -2.933%.
With `CC(C)c1nc(CN(C)C2CCN(Cc3nnc(C4CC4)o3)C2)no1` (stereo not drawn), the “Percent Effect” value is given as 123.9%.
On to `COC[C@@]12CCO[C@@H]1CCN(C(=O)C1CCOCC1)C2`, for which the “Percent Effect” value came to 4.117%.
`Cc1noc(C)c1CN1C[C@@H](C(=O)O)[C@H](C(C)C)C1`: the “Percent Effect” value is given as -19.42%.
Then `CCNC(c1cccnc1)c1cc(C)cc(C)c1` (stereo not drawn), with 1.12%; and `NC1CCCN(Cc2cccc(C(F)(F)F)c2)C1=O` (stereo not drawn), with 110.9%; and `CN(C)C(=O)c1cc(-c2ccncc2)[nH]n1`, with 116.7%.
As to `Cc1ccccc1-c1noc(CN2CCn3c(nnc3C3CC3)C2)n1`, the “Percent Effect” value is given as 9.498%.
For the compound `CN1CC(=O)N(c2cccc(F)c2)CC12CCN(Cc1ccccn1)C2` (stereo not drawn), the “Percent Effect” value is on record as 2.437%.
Then `CC(C)OCCC(=O)N(C)c1ccc(F)c(Cl)c1`, with 3.103%; and `COc1ccc(C2(C(=O)N3CC(c4cccnc4)C3)CC2(C)C)cc1` (stereo not drawn), with -12.52%.
With `COCC(=O)N1CCc2nc(-c3cnccn3)nc(O)c2C1`, the “Percent Effect” value stood at 104.8%.
The figure for `COc1cc(C)c(C(C)Nc2ncc(C(N)=O)cc2Cl)cc1OC` (stereo not drawn) is -11.51%; for `COc1ccccc1CC(=O)NS(=O)(=O)c1cncc(Br)c1` it is 1.416%.
`CCc1ncc(CN2CCCN(CC3CC3)C(C(C)C)C2)cn1` (stereo not drawn): the “Percent Effect” value was -1.309%.
Regarding `CC1c2ncc(COCC3CC3)n2CCN1C.O=C(O)C(F)(F)F` (stereo not drawn), the “Percent Effect” value amounted to -13.39%.
For the compound `CN(CCO)Cc1cc(=O)n2cc(Br)ccc2n1`, the “Percent Effect” value was 0.309%.
Then `Cc1cncc(C(=O)N2CCCCC2c2nc(C)cs2)c1` (stereo not drawn), with 6.279%; and `CCc1nnc(C2Cc3ccccc3CN2Cc2nc(C)no2)o1` (stereo not drawn), with 88.09%; and `CN(C)S(=O)(=O)CCNc1ncc2c(n1)CCN2c1ccccc1`, with -5.162%.
As to `COCCCN1CC2(CCCCN2C(=O)C2CCCCC2)CC1=O` (stereo not drawn), the “Percent Effect” value is reported as -3.805%.
Then `CCc1nc(C2CCCN2C(=O)c2c[nH]c(C)n2)no1` (stereo not drawn), with -5.998%; and `Cc1noc(C)c1C(=O)N(C)C(C)c1cccnc1` (stereo not drawn), with 4.505%; and `CC(C)n1ccnc1C1CCN(C(=O)c2ccccc2)CC1`, with 1.199%.
As to `COc1cc(Br)cc(CNC2CCCNC2=O)c1O` (stereo not drawn), the “Percent Effect” value came out at -10.61%.
Consider `O=S(=O)(CCCn1cncn1)Cc1ccccc1Cl`, for which the “Percent Effect” value is -3.419%.
With `Cc1nc(-c2ccncc2)nc(N(C)CCc2ccncc2)c1C`, the “Percent Effect” value is 0.9394%.
Consider `Cc1cc(NC(=O)C(C)NCCn2cccn2)no1` (stereo not drawn), for which the “Percent Effect” value is given as 7.799%.
As for `CC1(C(=O)NCCc2ccc(F)cc2)CCOCC1`, the “Percent Effect” value was 104.4%.
`COc1ccc(C2CCCN2S(=O)(=O)N(C)CC(C)C)cc1` (stereo not drawn): the “Percent Effect” value came to -5.01%.
For the compound `NC(=O)c1cc(C2CCCN(C(=O)CCc3ccsc3)C2)n[nH]1` (stereo not drawn), the “Percent Effect” value is on record as -0.264%.
For `COC(=O)CCC(=O)N1CCc2[nH]nc(-c3ccc4c(c3)OCO4)c2C1`, the “Percent Effect” value stood at 6.027%.
As to `COCC(=O)N1CCCC2(CCN(CCN3CCCC3)CC2)C1.O=C(O)C(F)(F)F.O=C(O)C(F)(F)F`, the “Percent Effect” value was 18.87%.
On to `O=S(=O)(Cc1ccccc1)NCc1ccco1`, for which the “Percent Effect” value was found to be 0.9463%.
Turning to `Cc1csc(C2CCCCN2C(=O)CCn2cncn2)n1` (stereo not drawn), the “Percent Effect” value is 8.818%.
As for `COCC(=O)N(C)Cc1nc(N(C)C)ncc1-c1ccncc1`, the “Percent Effect” value stood at 115.9%.
As for `CCOCC1CN(C(=O)c2cnoc2C)Cc2cnn(C)c21.O=C(O)C(F)(F)F` (stereo not drawn), the “Percent Effect” value came to 112.3%.
As to `CCCN(Cc1nccn1C)C(=O)C(CC)Nc1cccc(OC)c1` (stereo not drawn), the “Percent Effect” value is listed as -30.45%.
